Columns and labels:
Assay in all cases: log2 ratio of Biotin-Ahx-Ub-VS probe labelling (fragment/DMSO); higher = less target engagement (more negative = stronger competition), active = hit call of the paper (q ≤ 0.05, log2 ratio ≤ -1)
Settings in all cases: compound concentration: 200 uM; treatment time: 3 h
OTUD6B = target: T1, OTUD6B (UniProt Q8N6M0)
T1 sequence (whole entry): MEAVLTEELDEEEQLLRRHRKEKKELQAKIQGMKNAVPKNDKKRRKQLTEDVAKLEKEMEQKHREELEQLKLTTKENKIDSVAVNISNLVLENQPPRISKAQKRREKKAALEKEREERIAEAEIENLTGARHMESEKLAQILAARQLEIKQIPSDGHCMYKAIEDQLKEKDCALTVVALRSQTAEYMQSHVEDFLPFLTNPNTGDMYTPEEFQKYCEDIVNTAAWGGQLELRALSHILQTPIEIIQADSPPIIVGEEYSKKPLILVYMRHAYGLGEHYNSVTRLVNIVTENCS
How it was run: (§1)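 Using Biotin-Ahx-Ub-VS at 0.5 µM final for 1 h, DUBs were labelled in HEK293T lysate (495 µg per sample) that had first been treated in triplicate with fragment at 200 µM or vehicle for 3 h. NeutrAvidin enrichment, LysC and trypsin digestion and diaPASEF LC-MS/MS followed. Spectronaut label-free quantities were global-median-normalised. Values are average log2 fragment/vehicle ratios by unpaired t-test, using proteins with ≥2 unique peptides.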

OTUD7B = target: T2, OTUD7B (UniProt Q6GQQ9)
T2 sequence (whole entry): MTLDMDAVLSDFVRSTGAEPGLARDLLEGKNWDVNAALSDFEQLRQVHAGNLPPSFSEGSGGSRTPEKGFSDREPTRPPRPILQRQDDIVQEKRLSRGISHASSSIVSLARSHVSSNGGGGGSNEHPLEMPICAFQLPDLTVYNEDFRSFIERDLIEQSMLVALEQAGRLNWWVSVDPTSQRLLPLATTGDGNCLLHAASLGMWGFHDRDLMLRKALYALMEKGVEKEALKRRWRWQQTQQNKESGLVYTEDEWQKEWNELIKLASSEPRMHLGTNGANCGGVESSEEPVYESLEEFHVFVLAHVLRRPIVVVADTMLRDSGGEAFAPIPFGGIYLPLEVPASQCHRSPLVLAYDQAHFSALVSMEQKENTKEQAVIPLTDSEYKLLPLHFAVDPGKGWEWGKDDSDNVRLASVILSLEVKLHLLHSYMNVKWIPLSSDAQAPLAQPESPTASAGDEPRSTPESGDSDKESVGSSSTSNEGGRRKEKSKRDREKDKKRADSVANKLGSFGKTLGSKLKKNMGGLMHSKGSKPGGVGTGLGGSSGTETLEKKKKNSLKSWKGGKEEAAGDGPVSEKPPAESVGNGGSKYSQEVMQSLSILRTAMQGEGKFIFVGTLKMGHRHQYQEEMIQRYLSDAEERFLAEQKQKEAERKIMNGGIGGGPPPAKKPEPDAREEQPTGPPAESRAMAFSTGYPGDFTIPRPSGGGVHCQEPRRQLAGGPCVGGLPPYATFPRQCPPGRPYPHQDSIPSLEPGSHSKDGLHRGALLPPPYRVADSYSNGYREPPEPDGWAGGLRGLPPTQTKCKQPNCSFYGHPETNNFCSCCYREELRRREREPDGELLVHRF
How it was run: as §1

PRPF8 = PRPF8 (UniProt Q6P2Q9)
How it was run: as §1

PSMD7 = target: T3, PSMD7 (UniProt P51665)
T3 sequence (whole entry): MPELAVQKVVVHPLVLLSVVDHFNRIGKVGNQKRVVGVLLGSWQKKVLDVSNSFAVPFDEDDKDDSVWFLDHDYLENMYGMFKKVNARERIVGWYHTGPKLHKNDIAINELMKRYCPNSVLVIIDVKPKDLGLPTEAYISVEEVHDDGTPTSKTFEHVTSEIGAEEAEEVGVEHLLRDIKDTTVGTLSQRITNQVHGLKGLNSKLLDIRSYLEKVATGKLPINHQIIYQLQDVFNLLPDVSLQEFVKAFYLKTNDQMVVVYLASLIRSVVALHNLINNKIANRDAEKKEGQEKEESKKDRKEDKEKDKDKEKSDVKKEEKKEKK
How it was run: as §1

UCHL1 = UCHL1 (UniProt P09936)
Chain of UCHL1 (P09936 whole entry, looked up): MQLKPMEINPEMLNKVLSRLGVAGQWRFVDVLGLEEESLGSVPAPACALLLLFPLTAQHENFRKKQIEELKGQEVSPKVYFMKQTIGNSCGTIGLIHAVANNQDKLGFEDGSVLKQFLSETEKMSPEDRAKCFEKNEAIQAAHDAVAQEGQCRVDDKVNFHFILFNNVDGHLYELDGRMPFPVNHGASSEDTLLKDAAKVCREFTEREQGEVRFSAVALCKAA
How it was run: as §1

UCHL3 = target: T4, UCHL3 (UniProt P15374)
T4 sequence (whole entry): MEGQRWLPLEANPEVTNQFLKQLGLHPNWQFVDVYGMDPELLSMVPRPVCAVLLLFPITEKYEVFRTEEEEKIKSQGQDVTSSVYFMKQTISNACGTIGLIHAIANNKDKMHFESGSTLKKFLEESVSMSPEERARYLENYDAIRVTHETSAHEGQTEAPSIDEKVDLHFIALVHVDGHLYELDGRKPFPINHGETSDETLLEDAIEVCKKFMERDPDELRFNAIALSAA
How it was run: as §1

UCHL5 = target: T5, UCHL5 (UniProt Q9Y5K5)
T5 sequence (whole entry): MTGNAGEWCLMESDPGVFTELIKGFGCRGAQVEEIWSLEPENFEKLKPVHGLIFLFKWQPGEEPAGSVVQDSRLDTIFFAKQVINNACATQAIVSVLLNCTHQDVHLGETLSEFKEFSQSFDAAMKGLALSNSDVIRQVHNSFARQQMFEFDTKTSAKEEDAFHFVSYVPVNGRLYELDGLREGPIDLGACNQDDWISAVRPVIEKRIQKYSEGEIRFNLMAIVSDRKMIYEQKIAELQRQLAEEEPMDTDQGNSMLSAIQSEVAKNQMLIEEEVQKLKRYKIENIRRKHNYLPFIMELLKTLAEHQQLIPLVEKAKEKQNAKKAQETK
How it was run: as §1

USP10 = USP10 (UniProt Q14694)
Chain of USP10 (Q14694 whole entry): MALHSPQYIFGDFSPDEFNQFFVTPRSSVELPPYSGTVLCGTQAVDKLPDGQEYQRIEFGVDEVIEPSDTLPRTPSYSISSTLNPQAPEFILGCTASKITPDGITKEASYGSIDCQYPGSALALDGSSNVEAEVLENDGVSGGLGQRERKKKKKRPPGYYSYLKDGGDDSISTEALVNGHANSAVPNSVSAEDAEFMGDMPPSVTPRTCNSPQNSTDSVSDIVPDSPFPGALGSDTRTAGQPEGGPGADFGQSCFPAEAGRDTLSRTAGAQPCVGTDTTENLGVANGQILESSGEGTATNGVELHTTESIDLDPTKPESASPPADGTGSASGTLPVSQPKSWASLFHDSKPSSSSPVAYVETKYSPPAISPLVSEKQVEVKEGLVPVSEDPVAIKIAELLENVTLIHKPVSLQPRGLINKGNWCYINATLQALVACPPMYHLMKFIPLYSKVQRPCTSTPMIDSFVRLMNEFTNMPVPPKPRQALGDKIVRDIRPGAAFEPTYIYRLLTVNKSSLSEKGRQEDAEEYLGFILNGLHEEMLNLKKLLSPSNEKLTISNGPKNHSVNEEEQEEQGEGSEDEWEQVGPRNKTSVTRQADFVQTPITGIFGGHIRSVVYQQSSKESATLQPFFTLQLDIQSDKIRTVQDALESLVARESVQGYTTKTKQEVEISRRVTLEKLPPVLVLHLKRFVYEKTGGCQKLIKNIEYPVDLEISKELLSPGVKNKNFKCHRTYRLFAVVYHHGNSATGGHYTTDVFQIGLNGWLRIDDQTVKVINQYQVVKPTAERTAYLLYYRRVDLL
How it was run: as §1

USP15 = target: T6, USP15 (UniProt Q9Y4E8)
T6 sequence (whole entry): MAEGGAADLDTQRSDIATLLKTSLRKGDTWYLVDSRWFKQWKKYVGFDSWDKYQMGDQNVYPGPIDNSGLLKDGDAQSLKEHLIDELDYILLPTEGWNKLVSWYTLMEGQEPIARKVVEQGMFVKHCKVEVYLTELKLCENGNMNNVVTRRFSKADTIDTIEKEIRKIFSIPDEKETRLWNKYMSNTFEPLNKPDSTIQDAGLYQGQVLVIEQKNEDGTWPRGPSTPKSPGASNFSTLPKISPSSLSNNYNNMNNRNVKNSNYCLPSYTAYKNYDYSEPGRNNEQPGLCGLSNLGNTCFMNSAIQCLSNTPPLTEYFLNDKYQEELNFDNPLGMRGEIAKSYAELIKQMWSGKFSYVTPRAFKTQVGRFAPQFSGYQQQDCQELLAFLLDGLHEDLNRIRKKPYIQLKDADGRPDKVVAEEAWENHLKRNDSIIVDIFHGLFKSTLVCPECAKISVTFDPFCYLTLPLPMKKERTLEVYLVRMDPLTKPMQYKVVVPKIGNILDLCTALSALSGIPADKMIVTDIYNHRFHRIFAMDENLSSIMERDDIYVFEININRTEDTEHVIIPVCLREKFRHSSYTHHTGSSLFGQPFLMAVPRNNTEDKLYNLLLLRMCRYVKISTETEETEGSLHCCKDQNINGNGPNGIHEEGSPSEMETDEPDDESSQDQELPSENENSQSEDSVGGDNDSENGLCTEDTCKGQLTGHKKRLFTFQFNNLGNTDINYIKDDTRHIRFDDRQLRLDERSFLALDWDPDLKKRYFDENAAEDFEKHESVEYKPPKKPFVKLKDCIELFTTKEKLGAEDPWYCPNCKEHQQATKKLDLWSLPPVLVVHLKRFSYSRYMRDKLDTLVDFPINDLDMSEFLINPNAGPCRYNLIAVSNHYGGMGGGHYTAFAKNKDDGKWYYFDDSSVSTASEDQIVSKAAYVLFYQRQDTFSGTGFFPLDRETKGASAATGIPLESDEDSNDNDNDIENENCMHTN
How it was run: as §1

USP16 = USP16 (UniProt Q9Y5T5)
Chain of USP16 (Q9Y5T5 whole entry, looked up): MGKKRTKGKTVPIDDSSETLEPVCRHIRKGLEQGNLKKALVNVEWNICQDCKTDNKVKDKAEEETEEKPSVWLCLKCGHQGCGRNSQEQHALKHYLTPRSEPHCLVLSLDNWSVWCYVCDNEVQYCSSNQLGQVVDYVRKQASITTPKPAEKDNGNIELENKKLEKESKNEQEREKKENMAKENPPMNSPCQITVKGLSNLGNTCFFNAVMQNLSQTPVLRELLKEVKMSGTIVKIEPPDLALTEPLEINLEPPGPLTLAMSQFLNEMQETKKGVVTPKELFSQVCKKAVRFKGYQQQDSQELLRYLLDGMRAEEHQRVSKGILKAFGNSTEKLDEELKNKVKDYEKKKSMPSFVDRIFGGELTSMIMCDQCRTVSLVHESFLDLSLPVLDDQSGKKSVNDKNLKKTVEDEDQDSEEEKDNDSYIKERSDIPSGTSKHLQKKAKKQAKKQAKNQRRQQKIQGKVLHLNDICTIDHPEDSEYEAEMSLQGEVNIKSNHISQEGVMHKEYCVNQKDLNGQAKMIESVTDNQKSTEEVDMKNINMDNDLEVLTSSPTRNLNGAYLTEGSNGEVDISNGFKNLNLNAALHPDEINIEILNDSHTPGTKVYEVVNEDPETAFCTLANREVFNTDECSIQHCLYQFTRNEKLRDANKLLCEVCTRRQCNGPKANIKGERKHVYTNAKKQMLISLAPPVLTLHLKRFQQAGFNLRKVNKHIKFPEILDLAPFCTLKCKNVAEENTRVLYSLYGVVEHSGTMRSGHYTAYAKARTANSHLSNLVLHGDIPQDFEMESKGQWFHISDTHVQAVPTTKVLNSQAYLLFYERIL
How it was run: as §1

Measured: log2 ratio of Biotin-Ahx-Ub-VS probe labelling

Cc1cccnc1NC(=O)C1CCN(C(=O)CCl)CC1.Cl
inactive: OTUD6B -0.127 | OTUD7B -0.284 | PRPF8 -0.0508 | PSMD7 -0.189 | UCHL3 0.088 | UCHL5 -0.328 | USP10 -0.146 | USP15 -0.24 | USP16 0.018
active: UCHL1 -1.33
